In the library only some 4.3% were active in any assay of this set; here they are far more common.
TRPM1 prom inh – inhibitors of MITF-driven TRPM1 promoter in melanoma cells | 330,000 compounds, 0.83% hits | inhibition, % at 12.5 µM | AID 488899 | SK-MEL-5 TRPM1 promoter luciferase, 24 h;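 active = mean inhibition across replicates of 60% or more, whatever share of single replicates reaches that level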
CF NFkB block – cystic fibrosis NF-kB activation inhibition; KKLEB NF-kB-GFP reporter, PAF-induced, GFP fluorescence overnight; inhibition, % at 5 µM; 360,000 compounds, 0.86% hits;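 active = at least 50% inhibition at 5 µM, scaled per plate between neutral and stimulator controls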;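 also: PAF is a Pseudomonas aeruginosa culture filtrate used as stimulus; plate controls were PAF-stimulated DMSO wells for no effect and unstimulated DMSO wells for full effect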
HIF-2a inh – inhibitors of HIF-2a. 786-0 RCC cells HIF-2a reporter, luciferase luminescence, overnight. 360,000 compounds, 0.72% hits. AID 624352. inhibition, % at 18.8 µM;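 active = inhibition of the luminescence signal of 40% or more relative to plate controls, in a single-dose primary screen at 18.75 µM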
KKLEB cytotox – CF airway cell cytotoxicity counter-screen. 360,000 compounds, 0.36% hits. activity change (cytotoxicity), % at 5 µM. KKLEB CF airway cells viability, ATPlite luminescence, overnight; stronger effect = lower value; cells stimulated with P. aeruginosa culture filtrate;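 active = corrected activity change at or below -50% at 5 µM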
CHOP inh – blocks CHOP induction under ER stress; CHO-K1 CHOP-promoter luciferase, tunicamycin-induced, 15-18 h; inhibition, % at 10 µM; 220,000 compounds, 3.8% hits; AID 2732;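 active = compounds that reduced the stress-induced luciferase reporter signal by more than about 70% of percent inhibition, limit read from the data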;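 also: 0% = tunicamycin plus vehicle and 100% = wells without tunicamycin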
Peg3 promoter – Peg3 promoter activity inhibition | AID 588405 | HeLa PEG-Prom luciferase reporter, luminescence, overnight | inhibition, % at 20 µM | 360,000 compounds, 1.7% hits;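 active = inhibition of at least 50% at 20 µM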
* hit, by the source's call; . = no result given.

SMILES | TRPM1 prom inh | CF NFkB block | HIF-2a inh | KKLEB cytotox | CHOP inh | Peg3 promoter
NC(=O)CC(NC(=O)Cc1ccc(Br)cc1)c1ccc(NCc2ccc(F)c(F)c2)c([N+](=O)[O-])c1 (stereo unspecified) | -2 | -15 | -4 | -15 | 76* | 10
CNc1ccccc(C(=O)/C=C/c2ccccc2OC)c1=O | 24 | 5 | 2 | -4 | 88* | -14
Cn1c(=O)c2c(nc(NCc3ccc4c(c3)OCO4)n2Cc2ccccc2)n(C)c1=O | 4 | 5 | 15 | 5 | 38 | 28
C[C@@H]1C[C@H]2[C@@H]3C[C@H](F)C4=CC(=O)C=C[C@]4(C)[C@@]3(Cl)[C@@H](O)C[C@]2(C)[C@H]1C(=O)COC(=O)C(C)(C)C | -16 | 69* | 22 | 4 | . | 6
O=C(Nc1ccc(F)cc1)OCCOc1ccc([N+](=O)[O-])cc1 | -1 | -11 | -13 | 7 | 9 | 5
O=C(N/N=C/c1cc([N+](=O)[O-])ccc1N1CCNCC1)c1ccc([N+](=O)[O-])cc1 | 84* | -5 | 28 | -7 | -9 | 103*
C=CCc1cccc2cc(C(=O)Nc3ccc(F)cc3)c(=O)oc12 | -31 | -19 | -137 | 3 | -21 | -125
Cc1cc(-c2ccccc2)c2ccc(NC(=O)C(C)(C)C)nc2n1 | -1 | -22 | 1 | 3 | . | 16
O=C(COc1ccc(C(=O)NCCc2ccccc2)cc1)Nc1ccccc1 | -3 | 5 | 5 | -2 | 31 | -2
NC(=O)CC(NC(=O)Cc1cccc2ccccc12)c1ccc(N2CCN(c3ccccn3)CC2)c([N+](=O)[O-])c1 (stereo unspecified) | -6 | -7 | 17 | 8 | . | -3
O=C(Cc1csc(-c2ccccc2)n1)NCC(=O)Nc1ccc(F)c(F)c1F | 8 | -8 | 22 | 11 | . | 10
CC(=O)C1CCC2C3CCC4=CC(=O)CCC4(C)C3(F)C(O)CC12C (stereo unspecified) | 14 | 61* | 15 | -3 | . | 10
O=C1NC(=O)C2(CCc3ccccc32)N1 (stereo unspecified) | 0 | 8 | 19 | 6 | 35 | 11
CCCCC1CCC(C(=O)N(CCCC)c2c(N)n(CCCC)c(=O)[nH]c2=O)CC1 (stereo unspecified) | 91* | 13 | 19 | -7 | . | 21
CC(C)CNC(=O)C1C(=O)Nc2ccccc2C(=O)N1C(C)(C)C (stereo unspecified) | . | . | 9 | . | . | .
COc1ccc(-c2nc(CS(=O)(=O)CC(=O)Nc3ccc(Cl)cc3)c(C)o2)cc1 | -12 | 7 | -157 | -2 | 97* | -67
CCNS(=O)(=O)c1ccc(CCC(=O)Nc2cc(Cl)ccc2Oc2ccccc2)cc1 | 25 | 15 | 24 | -14 | 45 | 63*
COc1cc(CN2CCC(CCC(=O)NC3CC3)CC2)cc(Cl)c1OC | 7 | 2 | 17 | -6 | . | 3
O=C(COc1ccc(S(=O)(=O)NC2CCCCC2)cc1)N1CCN(c2cccc(Cl)c2)CC1 | 14 | -8 | 2 | 6 | 79* | 24
COc1cc2c(cc1OC)C(=O)C(Br)CC2 (stereo unspecified) | . | 70* | 8 | -16 | . | 65*
COC(=O)[C@@H](NC(=O)N1CCN(c2cccc(C(F)(F)F)c2)CC1)C(C)C | -13 | -15 | 2 | -5 | 10 | 2
COc1ccccc1OCCSc1nc2ccccc2c(=O)[nH]1 | -55 | -1 | -279 | -13 | -2 | -149
CCN(CC)c1nc(C#N)nc(N(CC)CC)n1 | -9 | 12 | 17 | -7 | 79* | 4
Cc1sc(NC(=O)CSC2=NCCS2)nc1-c1ccccc1 | 9 | -8 | -5 | 3 | 73* | -25
COC(=O)c1c(NC(=S)Nc2ccccc2Cl)sc(C)c1C | 12 | -10 | -22 | 9 | 89* | 2
SMILES | TRPM1 prom inh | CF NFkB block | HIF-2a inh | KKLEB cytotox | CHOP inh | Peg3 promoter
COc1cccc2c1C(=O)c1c(O)c3c(c(O)c1C2=O)C[C@@](O)(C(=O)CO)C[C@@H]3O[C@H]1C[C@H](N)[C@@H](O)[C@H](C)O1 | 83* | 70* | 4 | -54* | . | 94*
Cc1cc(Nc2cccc([N+](=O)[O-])c2)c2ccccc2n1 | 2 | -18 | 28 | -3 | 23 | 13
Cc1ccc(/C=C2\CCC(C3CCCC3)C2=O)cc1 (stereo unspecified) | -16 | 8 | -264 | 5 | 65 | -265
CCC(C)[C@H](NC(=O)N1CCN(c2cccc(C(F)(F)F)c2)CC1)C(=O)OC (stereo partly specified) | -15 | 7 | 8 | -13 | 81* | -6
C=CCC[C@H](Cc1ccc(F)cc1)C(=O)OC[C@H](Cc1c[nH]c2ccccc12)NC(=O)[C@@H](CC=C)CC(=O)N(CCO)Cc1ccccc1 | 20 | 3 | -9 | 0 | . | 54*
CN(C)C(CNC(=O)c1cc(S(=O)(=O)N(C)Cc2ccccc2)ccc1Cl)c1ccco1 (stereo unspecified) | -1 | 4 | 14 | -13 | . | 12
Cc1cc(C)c(NC(=O)CN2C(=O)NC3(CCCCC3)C2=O)c(Cl)c1 | -3 | -8 | -4 | -11 | 71* | -1
